The results in this text go back to PubChem BioAssay (Tox21).

Results filed as inconclusive are left out. Unmarked numbers belong to inactive results. Active and inactive are the calls of the source. Calls follow the shape of the full dose curve.
% is scaled to controls: 0 for no effect and ±100 for the full control effect; potency is read from the fitted curve at half-maximal effect.

A short description of the test: p53 small molecule agonists, cell-based qHTS assay with human liver microsomes: qHTS cell viability counter screen (AID 1963579). Also: nearly all actives have a fitted effect of over 45% in size. Particulars: p53RE-bla HCT-116 viability, ATP luminescence, 16 h, HLM; series mostly up to 66 µM; activity change, negative = cytotoxicity: at the top concentration. From the text: National Center for Advancing Translational Sciences [NCATS]
Division of Preclinical Innovation [DPI]
U.S. Environmental Protection Agency [EPA]
National Institutes of Environmental Health Sciences [NIEHS]
National Toxicology Program [NTP]
U.S. Food and Drug Administration [FDA]
p53, a tumor suppressor protein, is activated following cellular insult, including DNA damage and other cellular stresses. The activation of p53 regulates cell fate by inducing DNA repair, cell cycle arrest, apoptosis, or cellular senescence. The activation of p53, therefore, is a good indicator of DNA damage and other cellular stresses. […] The activation of the reporter gene under culture conditions can be detected by fluorescence intensity. This cell line was used to screen the Tox21 10K compound library in the condition of presence of human liver microsomes and to identify agonists that activate the p53 signaling pathway after in vitro metabolic activation (Ooka et al., Archive of Toxicology 96:1975-1987, 2022).
Tox21 Assay Protocol Summary:
The p53RE-bla cells were dispensed at 4,000cells/3ul/well in 1536-well black-clear bottom plates. After the assay plates were incubated at 37 C, 5% CO2 incubator for 5 hours, 23 nL of compounds dissolved in DMSO, positive controls or DMSO only was transferred to the assay plate. Following compound addition, 3 uL of human liver microsomes (XenoTech, Kansas City, KS) at final concentration of 0.5 mg/mL and 1uL of B-Nicotinamide adenine dinucleotide 2'-phosphate (NADPH) at final concentration of 0.5 mg/mL were transferred to the assay plate. The plates were incubated at 37 C for 16 hours. 1 uL of LiveBLAzer detection mixture was added to each well and the plates were incubated at room temperature in the dark for 2 h. Fluorescence intensity at 460 and 530 nm emission and 405 nm excitation were measured by an Envision plate reader. For cell viability readout that measures cytotoxicity, 4 ul/well of CellTiter-Glo reagent was added into the assay plates using a Flying Reagent Dispenser. After 30 min incubation at room temperature, the luminescence intensity in the plates was measured using a ViewLux plate reader.
With `C[Si](Cl)(c1ccccc1)c1ccccc1`, the “activity change, negative = cytotoxicity” value was 0.455%.
Take `CCCCCCOC(=O)CCCCCCCC(=O)OCCCCCC`: the “activity change, negative = cytotoxicity” value was 3.5%.
Regarding `C[C@]12CC[C@@H]3c4ccc(O)cc4CC[C@H]3[C@@H]1CC[C@@H]2OC(=O)CCC1CCCC1`, the Potency entry was “inactive”.
Regarding `CCOC(=O)COC(=O)c1cc(Oc2ccc(C(F)(F)F)cc2Cl)ccc1[N+](=O)[O-]`, the “activity change, negative = cytotoxicity” value is 3.38%.
Same read-out and setting: the figure for `CCOC(=O)[C@H](CCc1ccccc1)N[C@H]1CCc2ccccc2N(CC(=O)O)C1=O` is 18.8% [at 30.3 µM]; for `COc1cc2ncnc(Nc3ccc(F)c(Cl)c3)c2cc1OCCCN1CCOCC1` it is -0.186% [at 30.3 µM]; for `CCCn1cc[n+](C)c1C` it is -6.64%.
The same measure, in the same setting: the figure for `CCCCN(CCCC)CCC(O)c1cc2c(Cl)cc(Cl)cc2c2cc(C(F)(F)F)ccc12` (stereo not given) is 3.07% [at 30.3 µM].
On the same count and under the same terms, to `CSc1ccc(/C=C2/C(C)=C(CC(=O)O)c3cc(F)ccc32)cc1` belongs 0.269% [at 30.3 µM].
For the molecule `BrCCOc1ccccc1`, the “activity change, negative = cytotoxicity” value is 4.08%.
With `O=C(CS)OCCOC(=O)CS`, the “activity change, negative = cytotoxicity” value is 3.6%.
On the same count and under the same terms, the figure for `CCC1(C)CC(=O)NC1=O` (stereo not given) is 0.476% [at 30.3 µM].
Take `COc1cc(C(=O)NC2CCN(C)CC2)ccc1Nc1ncc2c(n1)N(C1CCCC1)CC(F)(F)C(=O)N2C`: the Potency was 16.7 µM (active).
As to `CN1CCN(c2cc3c(nn2)Oc2ccccc2N3C)CC1`, the activity change, negative = cytotoxicity is -6.1% [at 13.5 µM].
Regarding `O=S(=O)(O)c1cc(O)c2ccc(Nc3ccccc3)cc2c1`, the “activity change, negative = cytotoxicity” value was 8.54%.
Still for that read-out and setting: to `CCC(Cl)C(Cl)C(Cl)CC(Cl)C(Cl)C(C)Cl` (stereo not given) belongs -15.3%.
On the same count and under the same terms, the figure for `C[N+](C)(C)CCOC(N)=O` is -3.45% [at 30.3 µM]; for `NC(CCC(=O)O)C(=O)O` (stereo not given) it is -2.67%; for `O=C(OCC(COC(=O)c1cccnc1)(COC(=O)c1cccnc1)COC(=O)c1cccnc1)c1cccnc1` it is -0.692% [at 30.3 µM].
Same read-out and setting: to `O=S1(=O)CCCC1` belongs 12.7%; to `CC1=C(CC(=O)O)c2cc(F)ccc2/C1=C\c1ccc(S(C)(=O)=O)cc1`, -5.6% [at 30.3 µM]; to `C/C=C/C=C/C=O`, 3.7%.
On to `CCCCCCCCCCCCN1CCCC1=O`, for which the “activity change, negative = cytotoxicity” value is -2.44%.
For the molecule `CCC(Cl)CC(Cl)C(Cl)C(Cl)C(Cl)C(C)Cl` (stereo not given), the activity change, negative = cytotoxicity was -1.84% [at 13.5 µM].
Still for that read-out and setting: the figure for `CCCCCCCC/C=C\CCCCCCCC(=O)OCC` is -6.15%; for `O=C(N/N=C/c1ccc([N+](=O)[O-])o1)c1ccc(O)cc1` it is 1.12% [at 30.3 µM].
The same measure, in the same setting: to `C1CCCCCCCCCCC1` belongs -2.12% [at 13.5 µM]; to `CN1C[C@H]2c3ccccc3Oc3ccc(Cl)cc3[C@@H]2C1`, 47.8% [at 30.3 µM].
Take `Cc1onc(-c2ccccc2Cl)c1C(=O)N[C@@H]1C(=O)N2[C@@H]1SC(C)(C)[C@@H]2C(=O)O`: the “activity change, negative = cytotoxicity” value is 18.9% [at 30.3 µM].
The same measure, in the same setting: to `C=CC(=O)[O-].C=CC(=O)[O-].[Zn+2]` belongs 19.9%; to `Cc1oc(=O)oc1CN1CCN(c2cc3c(cc2F)c(=O)c(C(=O)O)c2n3C(C)S2)CC1` (stereo not given), 0.832% [at 30.3 µM]; to `O=C(Nc1ncc([N+](=O)[O-])s1)c1cccs1`, -18.9% [at 30.3 µM].
Still for that read-out and setting: to `COc1cc([N+](=O)[O-])ccc1N` belongs -0.75%; to `CC1=Nc2ccc3ccccc3c2C1(C)C`, 1.5%.
`CCOC(=O)COc1ccc2c(c1)CC(NCC(O)c1cccc(Cl)c1)CC2` (stereo not given): the “activity change, negative = cytotoxicity” value is -13.9%.
Same read-out and setting: the figure for `COC(=O)c1ccccc1OC` is 8.08%.
Turning to `[Cl][Bi]([Cl])([c]1ccccc1)([c]1ccccc1)[c]1ccccc1`, the Potency was 4.05 µM (active).
Take `Nc1cccc([N+](=O)[O-])c1`: the “activity change, negative = cytotoxicity” value was 2.54%.
The same measure, in the same setting: the figure for `O=C1CCc2ccc(OCCCCN3CCN(c4cccc(Cl)c4Cl)CC3)cc2N1` is -6.56% [at 30.3 µM]; for `Oc1ccccc1F` it is 2.43%.
